# Records with an inconclusive call do not appear. Active and inactive are the calls of the source. Calls come from the whole dose curve; as a rule, active = well fitted activation curve with a large enough effect in the main read-out, with a control signal flat; inconclusive = small, poorly fitted or top-dose-only effect, or effect the other way, or a change in a side signal; inactive = no such curve, though single readings can be large or run the other way.
# Test system: not listed separately
# Assay: Confirmation Concentration-Response Assay for Agonists of the Thyroid Stimulating Hormone Receptor; for activation: % of control where 0% means no effect
# Conditions: HEK293 TSHR-CNG cells, membrane potential dye, cAMP; measured here: parental HEK293 counter-screen max
# Method in brief: (§1)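 HEK 293 cells stably expressing TSHR and a modified CNG channel as cAMP biosensor; parental CNG-only cells as counterscreen. Cells loaded with membrane potential dye containing 100 uM RO 20-1724 for 60 min, compound added 30 min, fluorescence read at 590 nm.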
# Potency is the fitted concentration of half-maximal effect.
row,Structure (SMILES),max response [%]
1,CCOC(=O)CSc1nnc(NC(=O)c2cccc(S(=O)(=O)N3CCCCC3)c2)s1,-6.14
2,COC(=O)C1=C(C)OC(N)=C(C#N)C1c1c(C)nn(-c2ccccc2)c1Cl (stereo not given),6.03
3,Cc1oc(-c2cccc(Cl)c2)nc1CN1CCCC(C(=O)NC(C)c2ccc3c(c2)OCCO3)C1 (stereo not given),8.77
4,O=S(=O)(c1ccccc1)N1CCN(C2CCN(Cc3ccccc3)CC2)CC1,0.84
5,CCOC(=O)N1CCC(NC(=O)c2ccc(CNS(=O)(=O)c3ccc(F)cc3)cc2)CC1,8.37
6,Cc1cc(C)nc(N(C#N)CC(=O)N2CCC(C(N)=O)CC2)n1,-13.4
7,O=C(Nc1ccc(N2CCOCC2)cc1)C1CC1,5.07
8,Cc1ccc(C)c(Cn2c(C(C)O)nc3ccccc32)c1 (stereo not given),-2.8
9,Cc1cc(SCNC(=O)c2ccccc2)ncn1,-2.72
10,Cc1onc(-c2ccccc2Cl)c1C(=O)Nc1ccc(-n2nncc2-c2ccco2)cc1,-3.47
11,O=C1CC(c2ccco2)CC2=C1C(c1ccccc1)n1nc(C(F)(F)F)nc1N2 (stereo not given),-7.22
12,O=C1c2ccccc2C(=O)N1Cc1nc(-c2ccccc2)no1,21.1
13,COc1cccc(C(c2nnnn2Cc2ccccc2)N2CCN(C(=O)c3ccco3)CC2)c1OC (stereo not given),-3.51
14,Cc1cc(-n2c(C)cc(C(=O)CSc3nnnn3-c3ccc(Cl)cc3)c2C)no1,13.5
15,COc1ccc(S(=O)(=O)NCCC(=O)NCc2ccc(F)cc2)cc1,-8.89
16,CCOC(=O)C1C(=O)Nc2nc(C)nn2C1c1ccccc1 (stereo not given),-7.34
17,Oc1ccccc1Cn1c(-c2ccccc2O)nc2ccccc21,-14.6
18,CCSCCOC(=O)C1=C(C)N(C)C(=O)NC1c1cc(OC)ccc1OC (stereo not given),7.65
19,CCOC(=O)c1cnc(-n2nc(C)cc2C)nc1-n1nc(C)cc1C,-6.3
20,Nc1ccc2c(c1)COc1ccccc1O2,-5.76
21,COc1cc(OC)cc(-c2nnc(SCC(=O)N(C(C)C)C(C)C)o2)c1,16.6
22,NC(=O)c1nsc(C(=O)N(CC(=O)NCc2ccc3c(c2)OCO3)C2CCCCC2)c1N,8.82
23,Cc1ccccc1-c1nc(CN2CCC(C(=O)N3CCN(c4ccccn4)CC3)CC2)c(C)o1,17.1
24,O=C(C1COc2ccccc2O1)N1CCCC1 (stereo not given),-1.94
25,CSc1nc(NC(C)(C)C)nc(Oc2ccc(=O)[nH]n2)n1,-2.82
26,CCC(C)(C)n1nnnc1CN(Cc1ccco1)Cc1cc2cc3c(cc2[nH]c1=O)OCO3,-12.1
27,CCCC(=O)C1=C(SCC)CC(C)(C)C(C(=O)OC)C1=O (stereo not given),9.56
28,COc1cc(/C=N/n2c(SC)nnc(C(C)(C)C)c2=O)ccc1O,-7.99
29,Cn1cccc1Cc1nnc(SCC(N)=O)n1CCc1ccccc1,3.14
30,CC1(C)c2ccccc2N2CCC(=O)NC21/C=C/c1ccco1 (stereo not given),13.4

# Molecular target: Thyrotropin receptor (Homo sapiens) (UniProt P16473)
# Sequence (P16473 whole entry, looked up): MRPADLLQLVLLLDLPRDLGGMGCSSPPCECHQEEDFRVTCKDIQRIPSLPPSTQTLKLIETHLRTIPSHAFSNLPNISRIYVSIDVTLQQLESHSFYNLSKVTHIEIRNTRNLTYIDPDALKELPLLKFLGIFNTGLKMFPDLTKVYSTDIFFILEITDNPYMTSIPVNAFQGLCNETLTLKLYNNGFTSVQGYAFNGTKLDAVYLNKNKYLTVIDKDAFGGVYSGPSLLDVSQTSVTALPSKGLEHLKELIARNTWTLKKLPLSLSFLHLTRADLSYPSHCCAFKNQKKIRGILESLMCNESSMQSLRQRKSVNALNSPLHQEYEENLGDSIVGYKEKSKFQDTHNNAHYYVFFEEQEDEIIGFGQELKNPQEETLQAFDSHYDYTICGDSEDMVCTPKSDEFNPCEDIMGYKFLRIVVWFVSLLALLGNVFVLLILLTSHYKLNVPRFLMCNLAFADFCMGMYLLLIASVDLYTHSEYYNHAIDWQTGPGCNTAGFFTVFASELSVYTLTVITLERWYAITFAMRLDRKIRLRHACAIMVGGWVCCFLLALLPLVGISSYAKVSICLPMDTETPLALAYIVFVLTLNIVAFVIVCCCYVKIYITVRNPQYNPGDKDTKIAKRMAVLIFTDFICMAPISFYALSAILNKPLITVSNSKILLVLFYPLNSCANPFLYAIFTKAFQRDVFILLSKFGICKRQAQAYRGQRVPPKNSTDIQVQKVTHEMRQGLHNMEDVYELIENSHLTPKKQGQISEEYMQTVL
# Assay: as above
# Conditions: HEK293 TSHR-CNG cells, membrane potential dye, cAMP; series mostly up to 25.6 µM
# Method in brief: as §1
row,Structure (SMILES),Potency
1,COC(=O)C1=C(C)OC(N)=C(C#N)C1c1c(C)nn(-c2ccccc2)c1Cl (stereo not given),7.94 µM (active)
2,Cc1oc(-c2cccc(Cl)c2)nc1CN1CCCC(C(=O)NC(C)c2ccc3c(c2)OCCO3)C1 (stereo not given),inactive
3,O=S(=O)(c1ccccc1)N1CCN(C2CCN(Cc3ccccc3)CC2)CC1,inactive
4,Cc1cc(C)nc(N(C#N)CC(=O)N2CCC(C(N)=O)CC2)n1,inactive
5,Cc1cc(-n2c(C)cc(C(=O)CSc3nnnn3-c3ccc(Cl)cc3)c2C)no1,3.98 µM (active)
6,COc1ccc(S(=O)(=O)NCCC(=O)NCc2ccc(F)cc2)cc1,inactive
7,CCSCCOC(=O)C1=C(C)N(C)C(=O)NC1c1cc(OC)ccc1OC (stereo not given),inactive
8,Nc1ccc2c(c1)COc1ccccc1O2,inactive
9,CSc1nc(NC(C)(C)C)nc(Oc2ccc(=O)[nH]n2)n1,inactive
10,Cn1cccc1Cc1nnc(SCC(N)=O)n1CCc1ccccc1,inactive
